# The supplement of paper PMC10037445
# “And” between values parts separate entries of the source, which are not always exact repeats. Equal entries are not always repeated. The full ranking holds about 2,900 compounds; the median of “NF-kB SEAP reporter activity, fold change vs agonist alone” is about 0.99, and the highest 2% start at about 2.6. Many of the other results were omitted from the sample, so the highest values are more common in it than they were.
# What was measured:
# RAW-Dual [1] = assay: NF-kB SEAP reporter activity, fold change vs agonist alone; higher = enhanced NF-kB activity
# Outline: (§1)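 Cytotoxic wells were those whose IncuCyte confluency was below 70% of agonist controls in both mask sets. The cells were RAW-Dual macrophages at 50,000 cells/well in DMEM on 384-well plates, dosed with 50 nL of library stock by pin tool, stimulated with a PRR agonist 1 h later, and kept at 37 °C, 5% CO2 for 20 hours. IRF and NF-κB reporter activity, as fold change over agonist-alone wells, came from supernatant read by QuantiLuc luminescence and QuantiBlue absorbance, respectively.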
# RAW-Dual [2] = assay: NF-kB SEAP reporter activity, fold change vs agonist alone; cytotoxicity flag (confluency mask): not cytotoxic; higher = enhanced NF-kB activity
# Outline: as §1
# RAW-Dual [3] = assay: NF-kB SEAP reporter activity, fold change vs agonist alone; cytotoxicity flag (confluency mask): cytotoxic (confluency <70% of control); higher = enhanced NF-kB activity
# Outline: as §1
# [4] = library stock concentration (final ~1000-fold dilution): 10 mM, cytotoxicity flag (confluency mask): not cytotoxic, agonist: Imiquimod (TLR7) […]
# [5] = library stock concentration (final ~1000-fold dilution): 10 mM, cytotoxicity flag (confluency mask): not cytotoxic, agonist: MPLA (TLR4) […]
# [6] = agonist: ODN 1826 (TLR9) 0.5 ug/mL
# [7] = agonist: Pam2CSK4 (TLR2/6) 0.1 ug/mL
# [8] = agonist: Pam3CSK4 (TLR2/1) 0.1 ug/mL
# [9] = library stock concentration (final ~1000-fold dilution): 10 mM water, cytotoxicity flag (confluency mask): not cytotoxic, agonist: Imiquimod (TLR7) […]
# [10] = library stock concentration (final ~1000-fold dilution): 10 mM water, cytotoxicity flag (confluency mask): not cytotoxic, agonist: MPLA (TLR4) […]
smiles,measurement,setting,value
Cn1cc(-c2cc(Oc3cc(F)c(NC(=O)C4(C(=O)Nc5ccccc5)CC4)cc3F)ccn2)cn1,NF-kB SEAP reporter activity,RAW-Dual [1]; [4],0.974
same,NF-kB SEAP reporter activity,RAW-Dual [1]; [5],1.71
COc1cc2nccc(Oc3ccc(NC(=O)C4(C(=O)Nc5ccc(F)cc5)CC4)cc3)c2cc1OC.O=C(O)CC(O)C(=O)O (library stock concentration (final ~1000-fold dilution): 10 mM),NF-kB SEAP reporter activity,RAW-Dual [2]; agonist: LPS (TLR4) 0.1 ug/mL,0.861
same,NF-kB SEAP reporter activity,RAW-Dual [2]; [6],0.525
same,NF-kB SEAP reporter activity,RAW-Dual [2]; [7],0.284
same,NF-kB SEAP reporter activity,RAW-Dual [2]; [8],0.277
Cn1cc(-c2cc(Oc3cc(F)c(NC(=O)C4(C(=O)Nc5ccccc5)CC4)cc3F)ccn2)cn1 (library stock concentration (final ~1000-fold dilution): 10 mM),NF-kB SEAP reporter activity,RAW-Dual [2]; agonist: LPS (TLR4) 0.1 ug/mL,3.09
same,NF-kB SEAP reporter activity,RAW-Dual [2]; [6],0.863
same,NF-kB SEAP reporter activity,RAW-Dual [2]; [7],0.629
same,NF-kB SEAP reporter activity,RAW-Dual [2]; [8],0.98
COc1cc2nccc(Oc3ccc(NC(=O)C4(C(=O)Nc5ccc(F)cc5)CC4)cc3)c2cc1OC.O=C(O)CC(O)C(=O)O,NF-kB SEAP reporter activity,RAW-Dual [1]; [4],0.796
same,NF-kB SEAP reporter activity,RAW-Dual [1]; [5],0.939
COc1ccc2cc1Oc1ccc(cc1)CC1c3cc(c(OC)cc3CCN1C)Oc1c(O)c(OC)cc3c1C(C2)N(C)CC3 (stereo not drawn),NF-kB SEAP reporter activity,"RAW-Dual [1]; library stock concentration (final ~1000-fold dilution): 10 mM, cytotoxicity flag (confluency mask): cytotoxic (confluency <70% of control), agonist: Imiquimod (TLR7) […]",0.618
same,NF-kB SEAP reporter activity,"RAW-Dual [1]; library stock concentration (final ~1000-fold dilution): 10 mM, cytotoxicity flag (confluency mask): cytotoxic (confluency <70% of control), agonist: MPLA (TLR4) […]",2.39
COc1ccc2cc1Oc1ccc(cc1)CC1c3cc(c(OC)cc3CCN1C)Oc1c(O)c(OC)cc3c1C(C2)N(C)CC3 (stereo not drawn) (library stock concentration (final ~1000-fold dilution): 10 mM),NF-kB SEAP reporter activity,RAW-Dual [3]; agonist: LPS (TLR4) 0.1 ug/mL,1.81
same,NF-kB SEAP reporter activity,RAW-Dual [3]; [6],0.241
same,NF-kB SEAP reporter activity,RAW-Dual [3]; [7],2.15
same,NF-kB SEAP reporter activity,RAW-Dual [3]; [8],1.31
O=C1C(CCC(O)c2ccc(F)cc2)C(c2ccc(O)cc2)N1c1ccc(F)cc1 (stereo not drawn),NF-kB SEAP reporter activity,RAW-Dual [1]; [4],0.952
same,NF-kB SEAP reporter activity,RAW-Dual [1]; [5],1.38
O=C1C(CCC(O)c2ccc(F)cc2)C(c2ccc(O)cc2)N1c1ccc(F)cc1 (stereo not drawn) (library stock concentration (final ~1000-fold dilution): 10 mM),NF-kB SEAP reporter activity,RAW-Dual [2]; agonist: LPS (TLR4) 0.1 ug/mL,1.42
same,NF-kB SEAP reporter activity,RAW-Dual [2]; [6],0.665
same,NF-kB SEAP reporter activity,RAW-Dual [2]; [7],0.889
same,NF-kB SEAP reporter activity,RAW-Dual [2]; [8],0.589
CC1(C)SC2CC(=O)N2C1C(=O)OCOC(=O)C1N2C(=O)C(NC(=O)C(N)c3ccccc3)C2S(=O)(=O)C1(C)C.Cc1ccc(S(=O)(=O)O)cc1 (stereo not drawn),NF-kB SEAP reporter activity,RAW-Dual [1]; [5],1.02
CC1(C)SC2CC(=O)N2C1C(=O)OCOC(=O)C1N2C(=O)C(NC(=O)C(N)c3ccccc3)C2S(=O)(=O)C1(C)C.Cc1ccc(S(=O)(=O)O)cc1 (stereo not drawn) (library stock concentration (final ~1000-fold dilution): 10 mM),NF-kB SEAP reporter activity,RAW-Dual [2]; agonist: LPS (TLR4) 0.1 ug/mL,1.26
same,NF-kB SEAP reporter activity,RAW-Dual [2]; [6],0.797
same,NF-kB SEAP reporter activity,RAW-Dual [2]; [7],1.02
same,NF-kB SEAP reporter activity,RAW-Dual [2]; [8],0.873
CN1C(CC(=O)c2ccccc2)CCCC1CC(O)c1ccccc1.Cl (stereo not drawn) (library stock concentration (final ~1000-fold dilution): 10 mM),NF-kB SEAP reporter activity,RAW-Dual [2]; agonist: LPS (TLR4) 0.1 ug/mL,1.18
same,NF-kB SEAP reporter activity,RAW-Dual [2]; [6],0.669
same,NF-kB SEAP reporter activity,RAW-Dual [2]; [7],0.9
same,NF-kB SEAP reporter activity,RAW-Dual [2]; [8],1.15
CN1C(CC(=O)c2ccccc2)CCCC1CC(O)c1ccccc1.Cl (stereo not drawn),NF-kB SEAP reporter activity,RAW-Dual [1]; [4],0.779
same,NF-kB SEAP reporter activity,RAW-Dual [1]; [5],0.909
O=C(O)CN(CC(=O)O)c1ccccc1OCCOc1ccccc1N(CC(=O)O)CC(=O)O,NF-kB SEAP reporter activity,RAW-Dual [1]; [4],0.994
same,NF-kB SEAP reporter activity,RAW-Dual [1]; [5],1.01
O=C(O)CN(CC(=O)O)c1ccccc1OCCOc1ccccc1N(CC(=O)O)CC(=O)O (library stock concentration (final ~1000-fold dilution): 10 mM),NF-kB SEAP reporter activity,RAW-Dual [2]; agonist: LPS (TLR4) 0.1 ug/mL,1
same,NF-kB SEAP reporter activity,RAW-Dual [2]; [6],0.989
same,NF-kB SEAP reporter activity,RAW-Dual [2]; [7],1.04
same,NF-kB SEAP reporter activity,RAW-Dual [2]; [8],0.872
CN1C2=C3N=c4ccccc4=C3CCN2C(=O)c2ccccc21.Cl,NF-kB SEAP reporter activity,RAW-Dual [1]; [4],0.969
same,NF-kB SEAP reporter activity,RAW-Dual [1]; [5],0.999
CN1C2=C3N=c4ccccc4=C3CCN2C(=O)c2ccccc21.Cl (library stock concentration (final ~1000-fold dilution): 10 mM),NF-kB SEAP reporter activity,RAW-Dual [2]; agonist: LPS (TLR4) 0.1 ug/mL,1.21
same,NF-kB SEAP reporter activity,RAW-Dual [2]; [6],0.594
same,NF-kB SEAP reporter activity,RAW-Dual [2]; [7],1.28
same,NF-kB SEAP reporter activity,RAW-Dual [2]; [8],1.1
CCS(=O)(=O)N1CC(CC#N)(n2cc(-c3ncnc4[nH]ccc34)cn2)C1 (library stock concentration (final ~1000-fold dilution): 10 mM),NF-kB SEAP reporter activity,RAW-Dual [2]; agonist: LPS (TLR4) 0.1 ug/mL,1.65 and 0.788
same,NF-kB SEAP reporter activity,RAW-Dual [2]; [6],1.96 and 2.12
same,NF-kB SEAP reporter activity,RAW-Dual [2]; [7],1.19 and 1.64
same,NF-kB SEAP reporter activity,RAW-Dual [2]; [8],1.77 and 2.42
N#CCC1(n2cc(-c3ncnc4[nH]ccc34)cn2)CN(C2CCN(C(=O)c3ccnc(C(F)(F)F)c3F)CC2)C1,NF-kB SEAP reporter activity,RAW-Dual [1]; [4],0.89
same,NF-kB SEAP reporter activity,RAW-Dual [1]; [5],0.922
N#CCC1(n2cc(-c3ncnc4[nH]ccc34)cn2)CN(C2CCN(C(=O)c3ccnc(C(F)(F)F)c3F)CC2)C1 (library stock concentration (final ~1000-fold dilution): 10 mM),NF-kB SEAP reporter activity,RAW-Dual [2]; agonist: LPS (TLR4) 0.1 ug/mL,0.591
same,NF-kB SEAP reporter activity,RAW-Dual [2]; [6],1.09
same,NF-kB SEAP reporter activity,RAW-Dual [2]; [7],1.11
same,NF-kB SEAP reporter activity,RAW-Dual [2]; [8],1.03
N#CCC(C1CCCC1)n1cc(-c2ncnc3[nH]ccc23)cn1 (stereo not drawn) (library stock concentration (final ~1000-fold dilution): 10 mM),NF-kB SEAP reporter activity,RAW-Dual [2]; agonist: LPS (TLR4) 0.1 ug/mL,0.995 and 0.96 and 0.998
same,NF-kB SEAP reporter activity,RAW-Dual [2]; [6],2.7 and 1.88 and 2.86
same,NF-kB SEAP reporter activity,RAW-Dual [2]; [7],1.81 and 1.49 and 1.69
same,NF-kB SEAP reporter activity,RAW-Dual [2]; [8],2.14 and 2.16 and 2.67
CC(C)(C)N.CCCC(NC(C)C(=O)N1C(C(=O)O)CC2CCCCC21)C(=O)OCC (stereo not drawn) (library stock concentration (final ~1000-fold dilution): 10 mM water),NF-kB SEAP reporter activity,RAW-Dual [2]; agonist: LPS (TLR4) 0.1 ug/mL,1.05
same,NF-kB SEAP reporter activity,RAW-Dual [2]; [6],1.13
same,NF-kB SEAP reporter activity,RAW-Dual [2]; [7],1.17
same,NF-kB SEAP reporter activity,RAW-Dual [2]; [8],1.02
CC(C)(C)N.CCCC(NC(C)C(=O)N1C(C(=O)O)CC2CCCCC21)C(=O)OCC (stereo not drawn),NF-kB SEAP reporter activity,RAW-Dual [1]; [9],0.909
same,NF-kB SEAP reporter activity,RAW-Dual [1]; [10],1.04
CC(C)(C)Cn1c(N)nc2ccc(-c3[nH]c(C(C)(C)C)nc3-c3ccc(F)cc3)nc21.CS(=O)(=O)O.CS(=O)(=O)O,NF-kB SEAP reporter activity,RAW-Dual [1]; [9],0.303
same,NF-kB SEAP reporter activity,RAW-Dual [1]; [10],0.892
CC(C)(C)Cn1c(N)nc2ccc(-c3[nH]c(C(C)(C)C)nc3-c3ccc(F)cc3)nc21.CS(=O)(=O)O.CS(=O)(=O)O (library stock concentration (final ~1000-fold dilution): 10 mM water),NF-kB SEAP reporter activity,RAW-Dual [2]; agonist: LPS (TLR4) 0.1 ug/mL,1.03
same,NF-kB SEAP reporter activity,RAW-Dual [2]; [6],0.512
same,NF-kB SEAP reporter activity,RAW-Dual [2]; [7],0.242
same,NF-kB SEAP reporter activity,RAW-Dual [2]; [8],0.506
